Screening results deposited in PubChem BioAssay by National Center for Advancing Translational Sciences (NCATS).
Most compounds without a hit are left out; they make up all but 7.3% or so of the library.
FMDV inh: foot and mouth disease virus antiviral activity; actives 1.2% (n = 410,000); AID 1159524; FMDV antiviral cell-based qHTS; Potency, µM (doses to about 57.9 µM), without a hit: at the highest dose activity change, negative = inhibition, usual class: inhibitors; calls by dose curve; tested in HEK293T cells; further: read-out not given here; potency means the concentration at half of the fitted maximal effect; nearly all actives have a fitted effect of over 45% in size
HCMV antiviral: human cytomegalovirus inhibition; actives 4.5% (n = 410,000); activity change, negative = inhibition, % at 57.5 µM; HFF cells, HCMV-luciferase reporter, 72 h; active compounds read low; in the data active means activity change below about -60%; inconclusive means no clear call, values can overlap the other calls; inactive means above about -39%
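Human foreskin fibroblasts infected with luciferase-reporter HCMV at MOI 1 PFU/cell, compounds at two doses. Luciferase measured 72 h post infection; normalized to buffer-only basal and Salinomycin (10uM) controls.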
VACV mCherry inh: vaccinia inhibition (mCherry reporter); actives 0.63% (n = 310,000); Potency, µM (titrated, usually from 36.5 µM), for inactives: at the highest dose activity change, negative = inhibition, actives largely listed as inhibitors; AID 720579; Vaccinia virus mCherry reporter infection, fluorescence; calls by dose curve; tested in A549 cells; further: potency means the concentration at half of the fitted maximal effect; nearly all actives have a fitted effect of over 35% in size
Vaccinia Venus: inhibitors of vaccinia virus (Venus reporter); Vaccinia virus Venus reporter expression, fluorescence; Potency, µM (series often up to 36.5 µM), for inactives: at the top dose activity change, negative = inhibition, most hits filed as inhibitors; actives 0.46% (n = 330,000); AID 720580; calls by dose curve; tested in A549 cells; further: potency means the concentration at half of the fitted maximal effect; nearly all actives have a fitted effect of over 30% in size
HCV inhibitor: inhibitors of hepatitis C virus infection; Huh7.5.1 HCVcc-Cre infection, luciferase reporter, 44 h; AID 651820; Potency, µM (titrated, usually from 41.8 µM), for inactives: at the top dose activity change, negative = inhibition, usual class: inhibitors; actives 3.4% (n = 340,000); active means well fitted inhibition curve with a large enough effect; inconclusive means small, poorly fitted or top-dose-only effect, or another doubt; inactive means no such curve, though single readings can be large or run the other way; further: potency means the concentration at half of the fitted maximal effect
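Reporter virus HCVcc-Cre (~0.5 moi) infects cells exposed to compound; seeding density 1,000 cells/well with 4 h settling beforehand. Luminescence, 15 sec read, taken 44 h post-infection following a 15 min RT substrate incubation.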
Numbers without * were called inactive; i = inactive; ? = inconclusive; · = not tested or not shown; [ ] = remark or other dose. On the % scale 0 is the no-effect control and ±100 the full control effect.

SMILES | FMDV inh | HCMV antiviral | VACV mCherry inh | Vaccinia Venus | HCV inhibitor
CC(=O)OCCNc1cc(N2CCN(C)CC2)c2noc3c2c1C(=O)c1ccccc1-3 | ? | -32 | 10% | 210% | -11%
CC(=O)Nc1ccc(-c2csc(NC(=O)Cc3cccc(F)c3)n2)cc1 | -3% | -3 | ? | -22% | 7.9µM*
Cc1ccc(NC(=O)c2cc3ccccn3n2)cc1F | -10% | 90 | -10% | 4% | ·
CCOc1ccc(-c2nonc2NC(=O)c2ccc(C)cc2)cc1OCC | 6% | -8 | -2% | -7% | ·
O=C(Nc1ccc(C(=O)N2CCN(c3ccccc3)CC2)cc1)C1=CSCCO1 | 13% | ? | -7% | -8% | 11%
CC1(Oc2ccccc2)CCN(Cc2ccc(-c3ccccn3)cc2)C1 (configuration not stated) | -15% | -37 | 12% | 1% | ·
CC1CCCCN1c1nc(-c2ccc(C(C)(C)C)cc2)nc2ccccc12 (configuration not stated) | -14% | ? | -11% | -1% | ·
CC1CCc2c(cc(-c3ccccc3)n2-c2ccc(C(=O)NC(C)C)cc2)C1 (configuration not stated) | -27% | -99* | -17% | -16% | ·
COc1ccc(-c2coc3cc(O)cc(O)c3c2=O)cc1 | 13% | 6 | -13% | -6% | 0%[8.37 µM]
Cc1onc(-c2ccccc2)c1C(=O)N/N=C/c1c(F)cccc1Cl | -3% | 14 | -6% | -16% | 5%
COc1ccc(C(=O)N/N=C/C(Br)=C/c2ccccc2)cc1 | -6% | -65* | -27% | -13% | ?
CCOC(=O)c1cccc(NC(=O)COc2nsnc2N2CCOCC2)c1 | 25µM* | -1 | -10% | -12% | ?
O=C(Nc1ccc2c(c1)C(=O)OC2)c1ccccc1Cl | 24% | -91* | -5% | -8% | 4%
CC12CC3CC(C)(C1)CC(C(=O)NCc1cccnc1)(C3)C2 | -22% | 4 | -5% | -5% | 15%
Cc1ccnc(NS(=O)(=O)c2ccc(NC(=O)C3CCCCC3)cc2)n1 | · | -13 | -10% | -9% | 2%
COc1cc(CNCCc2ccc(S(N)(=O)=O)cc2)ccc1OCC(=O)NC1CCCCC1 | -3% | 13 | · | · | ?
CCN(CC)CC(=O)Nc1sc(C)cc1C(=O)c1ccccc1 | -27% | 0 | -9% | -17% | 8.9µM*
COc1ccc(C(CNC(=O)c2cc3ccccc3o2)N2CCCC2)cc1 (configuration not stated) | -5% | -7 | · | · | -1%
CCOc1ccc(-c2cnc(NCc3cccc4ccccc34)n2CCOC)cc1 | -29% | 25 | ? | ? | 10µM*
Cc1nc(C)c(-c2csc(Nc3ccc(C(=O)O)c(O)c3)n2)s1 | 28% | 19 | · | · | 1%
Cc1ccc(CNC(=O)c2ccccc2NC(=O)c2nsc3ccccc23)cc1 | -3% | -88* | ? | ? | ·
COc1ccc(/C=C2\SC(=S)N(CCC(=O)N(CCO)c3ccccc3)C2=O)cc1OC | -19% | -60* | · | · | 14%
c1cnc(N2CCN(Cc3c[nH]c4ccccc34)CC2)nc1 | ? | -5 | · | 13µM* | -6%
CN(C)S(=O)(=O)c1ccc(C(=O)Nc2nc(-c3cc4ccccc4o3)cs2)cc1 | ? | -69* | · | · | ?
O=C(COc1ccccc1)N/N=C/c1ccc([N+](=O)[O-])o1 | 8% | -71* | · | · | 3%
SMILES | FMDV inh | HCMV antiviral | VACV mCherry inh | Vaccinia Venus | HCV inhibitor
COc1ccc(-c2sc(Nc3ccccc3)n[n+]2-c2ccccc2)cc1Br | -25% | ? | -18% | -4% | 6%
COC(=O)c1ccccc1NC(=O)CSc1nc2sc3c(c2c(=O)[nH]1)CCCC3 | -23% | 32 | 4%[7.34 µM] | -7%[7.34 µM] | ·
CC(=O)Nc1nonc1-c1nnc(SCC(=O)Nc2cc(C)cc(C)c2)n1C | -1% | 2 | -7% | -14% | ·
Cc1cccc(-n2ncc3c(N4CCCCCC4)ncnc32)c1 | 16µM* | -61* | -13% | -1% | ·
CCN1/C(=C/C(C)=C/c2sc3ccccc3[n+]2CC)Sc2ccccc21 | 10µM* | -100* | i | i | 1µM*
CCC(O)c1nc2ccccc2n1CCOc1cc(C)cc(C)c1 (configuration not stated) | -29% | 29 | -1% | -19% | ·
C=CCNc1nc(C(F)(F)F)nc2c1nnn2Cc1ccccc1Cl | -16% | 24 | · | · | 1%
COc1cccc2c(N/N=C/c3ccc(O)c(O)c3)cc(C)nc12 | 5% | 129 | -9% | -7% | ?
CC(C)NC(=O)c1ccc(-n2c(-c3ccccc3)cc3c2CCCCC3)cc1 | 12% | ? | i | -4% | ·
O=C(CCNS(=O)(=O)c1ccccc1)N1CCN(c2ccccc2F)CC1 | 0% | 27 | ? | -6% | -12%
O=C(O)c1ccc(-n2c(/C=C\c3ccc(O)cc3)nc3ccccc3c2=O)cc1 | -22% | -14 | -5% | -6% | ·
O=C(/C=C/c1ccccc1)Nc1nc(-c2ccncc2)cs1 | 13µM* | -63* | -10% | -19% | 7.9µM*
CCCCn1c(N)c(N(CCOC)C(=O)c2ccc(N3CCCC3=O)cc2)c(=O)[nH]c1=O | -23% | -101* | · | · | 3%
Cc1nc(S/C(C(=O)O)=C2/C(=O)Nc3ccccc32)n[nH]1 | 2.5µM* | 32 | · | · | 21%
COc1ccc(-n2c(=O)cnc3cnc(OC)nc32)cc1 | -14% | · | · | · | ·
Cc1ccccc1C(=O)O/N=C/c1c(N2CCOCC2)n(C)c2ccccc12 | ? | -99* | · | · | 1µM*
COc1ccc(OC)c(Nc2c3ccccc3nc3ccccc23)c1 | ? | -71* | ? | ? | ?
O=C1CCC[C@H]2[C@@H](Cc3ccccc3)[C@@H](NS(=O)(=O)c3ccc(Cl)cc3)CC[C@]23CCCN13 | · | -92* | · | · | ·
O=C(NCc1ccco1)c1ccc(Cn2c(=O)c3ccccc3n(Cc3cccc(Cl)c3)c2=O)cc1 | 0% | -34 | · | · | ?
Cc1onc(-c2ccccc2)c1C(=O)Nc1ccc(OC(C)C)cc1 | 0.71µM* | -29 | 10% | -4% | -15%
Cc1ccccc1Cn1cc(S(=O)(=O)c2ccc(C(C)C)cc2)c(=O)c2cc3c(cc21)OCO3 | -14% | 0 | -15% | -11% | 10µM*
COc1ccc(OC)c(Nc2ccc(Nc3cc(OC)ccc3OC)nn2)c1 | ? | -86* | -29% | -26% | ?
C[C@H]1[C@@H](NC(=O)Nc2ccc3c(c2)OCO3)CC[C@@]23CCCN2C(=O)CCC[C@@H]13 | · | -92* | · | · | ·
CCOC(=O)C1=C(CSc2nc3ccccc3s2)NC(=O)NC1c1cc(C)ccc1C (configuration not stated) | · | ? | -16% | -24% | ?
